What all share (test): DAPPL (digital affinity profiling via proximity ligation, sequencing); 10 mM Tris-HCl pH 7.5, 50 mM NaCl, 1 mM DTT, 4% glycerol, room temperature, 30 min; GST-TFs on glutathione beads, 16-mer random dsDNA library, 0.1% formaldehyde crosslink after washing; high values mean tight binding
What all share (conditions): protein: recombinant; tags: N-terminal GST; dsDNA, one strand shown

Test [1] deals with T1, FLI1 (Homo sapiens, UniProt Q01543 1-452).
T1 sequence: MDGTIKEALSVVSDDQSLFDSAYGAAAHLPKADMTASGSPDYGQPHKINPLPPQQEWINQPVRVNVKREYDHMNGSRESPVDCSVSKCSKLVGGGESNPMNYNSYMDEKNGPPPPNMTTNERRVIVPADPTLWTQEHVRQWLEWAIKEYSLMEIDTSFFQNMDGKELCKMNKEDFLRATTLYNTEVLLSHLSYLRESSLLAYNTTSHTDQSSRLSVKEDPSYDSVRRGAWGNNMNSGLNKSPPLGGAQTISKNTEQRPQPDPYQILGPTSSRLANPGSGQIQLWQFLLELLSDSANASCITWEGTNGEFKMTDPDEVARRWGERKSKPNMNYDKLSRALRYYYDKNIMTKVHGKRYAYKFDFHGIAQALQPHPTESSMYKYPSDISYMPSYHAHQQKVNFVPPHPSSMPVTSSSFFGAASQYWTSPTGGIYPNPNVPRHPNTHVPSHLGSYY
In short, it runs like this:
(§1)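 Pools were built from human transcription factors expressed in yeast as GST fusions, captured on glutathione beads and DNA-barcoded, along with a tag-only sample. Incubation with 200 nmole of a 16-mer random double-stranded DNA library lasted 30 min at room temperature in Tris/NaCl/DTT/glycerol buffer, and was followed by washing, 0.1% formaldehyde crosslinking, proximity ligation, PCR amplification and Illumina NextSeq500 sequencing. Binding signal is the quotient of each hexamer's read frequency for a factor and its frequency for the tag-only sample.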

Test [2] has as its target T2, ELK1 (Homo sapiens, UniProt P19419 1-428).
T2 sequence: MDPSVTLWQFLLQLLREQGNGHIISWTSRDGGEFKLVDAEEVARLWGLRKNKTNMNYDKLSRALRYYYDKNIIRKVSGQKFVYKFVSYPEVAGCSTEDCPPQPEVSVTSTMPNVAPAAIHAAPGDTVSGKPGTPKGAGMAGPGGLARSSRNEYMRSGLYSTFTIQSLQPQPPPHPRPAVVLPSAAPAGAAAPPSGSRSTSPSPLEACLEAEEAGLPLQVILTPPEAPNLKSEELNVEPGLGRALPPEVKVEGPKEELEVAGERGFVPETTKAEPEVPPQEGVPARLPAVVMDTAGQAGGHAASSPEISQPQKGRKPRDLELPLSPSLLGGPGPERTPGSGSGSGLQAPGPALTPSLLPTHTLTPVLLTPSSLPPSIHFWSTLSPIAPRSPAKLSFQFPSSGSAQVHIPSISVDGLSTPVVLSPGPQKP
In short, it runs like this:
as §1

The target of test [3] is T3, GABPA (Homo sapiens, UniProt Q06546 1-454).
T3 sequence: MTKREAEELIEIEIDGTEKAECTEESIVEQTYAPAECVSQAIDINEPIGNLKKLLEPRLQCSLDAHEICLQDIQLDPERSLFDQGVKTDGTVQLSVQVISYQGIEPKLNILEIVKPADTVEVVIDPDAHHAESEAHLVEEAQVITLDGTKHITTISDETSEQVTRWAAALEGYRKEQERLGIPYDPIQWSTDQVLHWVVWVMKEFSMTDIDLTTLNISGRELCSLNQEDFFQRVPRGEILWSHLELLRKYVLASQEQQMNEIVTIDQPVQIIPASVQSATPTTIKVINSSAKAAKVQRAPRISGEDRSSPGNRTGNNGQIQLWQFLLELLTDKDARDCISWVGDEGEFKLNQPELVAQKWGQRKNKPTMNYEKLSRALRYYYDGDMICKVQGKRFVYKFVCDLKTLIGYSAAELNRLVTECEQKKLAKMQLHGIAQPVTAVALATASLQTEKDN
In short, it runs like this: as §1

Test [4] concerns the target T4, ERG (Homo sapiens, UniProt P11308 1-479).
T4 sequence: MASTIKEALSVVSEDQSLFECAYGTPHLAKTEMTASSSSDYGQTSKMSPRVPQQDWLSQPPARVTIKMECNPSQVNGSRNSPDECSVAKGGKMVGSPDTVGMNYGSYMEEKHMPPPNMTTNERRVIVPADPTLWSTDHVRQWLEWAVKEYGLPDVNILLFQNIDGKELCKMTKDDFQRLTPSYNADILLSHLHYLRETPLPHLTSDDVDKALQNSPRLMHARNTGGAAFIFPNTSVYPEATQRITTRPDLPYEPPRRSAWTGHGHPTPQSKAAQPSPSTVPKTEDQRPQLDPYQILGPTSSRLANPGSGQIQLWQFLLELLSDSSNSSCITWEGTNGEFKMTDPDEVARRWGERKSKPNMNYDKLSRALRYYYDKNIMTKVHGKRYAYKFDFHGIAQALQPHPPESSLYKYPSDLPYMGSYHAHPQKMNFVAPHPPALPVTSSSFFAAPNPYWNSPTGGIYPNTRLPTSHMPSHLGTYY
In short, it runs like this:
as §1

Test [5] addresses ELF1 (Homo sapiens, UniProt P32519 1-619). In short, it runs like this:
as §1

For test [6], the target named is T5, EHF (Homo sapiens, UniProt Q9NZC4 1-300).
T5 sequence: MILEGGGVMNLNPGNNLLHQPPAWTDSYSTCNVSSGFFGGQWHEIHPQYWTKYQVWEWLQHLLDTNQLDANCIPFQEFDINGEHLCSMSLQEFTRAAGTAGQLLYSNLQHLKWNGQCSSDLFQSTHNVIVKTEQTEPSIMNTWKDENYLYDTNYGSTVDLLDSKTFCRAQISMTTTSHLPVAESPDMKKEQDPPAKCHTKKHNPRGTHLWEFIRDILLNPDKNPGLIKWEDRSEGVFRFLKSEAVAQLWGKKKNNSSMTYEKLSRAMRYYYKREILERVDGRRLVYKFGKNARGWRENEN
In short, it runs like this: as §1

The target in test [7] is SPI1 (Homo sapiens, UniProt P17947 1-270). The essentials:
as §1

In test [8] the target is SPIB (Homo sapiens, UniProt Q01892 1-262). The essentials: as §1
Chain of SPIB (Q01892 whole entry): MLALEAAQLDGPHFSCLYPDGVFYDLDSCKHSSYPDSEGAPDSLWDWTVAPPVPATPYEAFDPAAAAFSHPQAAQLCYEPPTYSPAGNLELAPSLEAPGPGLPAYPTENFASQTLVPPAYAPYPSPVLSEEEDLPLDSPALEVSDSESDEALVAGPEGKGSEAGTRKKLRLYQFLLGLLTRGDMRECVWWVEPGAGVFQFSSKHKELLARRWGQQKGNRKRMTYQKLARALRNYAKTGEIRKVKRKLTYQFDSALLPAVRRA
Test [9] concerns the target T6, ELK3 (Homo sapiens, UniProt P41970 1-407).
T6 sequence: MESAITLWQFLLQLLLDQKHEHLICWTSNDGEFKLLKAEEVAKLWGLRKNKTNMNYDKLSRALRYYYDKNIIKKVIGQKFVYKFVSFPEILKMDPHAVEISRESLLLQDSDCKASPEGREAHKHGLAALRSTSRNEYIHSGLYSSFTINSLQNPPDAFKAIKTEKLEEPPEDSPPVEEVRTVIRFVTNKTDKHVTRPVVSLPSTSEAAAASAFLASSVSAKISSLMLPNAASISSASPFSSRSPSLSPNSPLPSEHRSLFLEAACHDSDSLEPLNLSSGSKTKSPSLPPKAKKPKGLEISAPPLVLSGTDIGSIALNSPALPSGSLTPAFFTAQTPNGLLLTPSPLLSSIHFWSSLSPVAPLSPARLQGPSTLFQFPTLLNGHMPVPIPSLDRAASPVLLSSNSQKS
In short, it runs like this: as §1

Eight sequences from paper PMC7862700, “An all-to-all approach to the identification of sequence-specific readers for epigenetic DNA modifications on cytosine” can be followed below.

Chain of ELF1 (P32519 whole entry): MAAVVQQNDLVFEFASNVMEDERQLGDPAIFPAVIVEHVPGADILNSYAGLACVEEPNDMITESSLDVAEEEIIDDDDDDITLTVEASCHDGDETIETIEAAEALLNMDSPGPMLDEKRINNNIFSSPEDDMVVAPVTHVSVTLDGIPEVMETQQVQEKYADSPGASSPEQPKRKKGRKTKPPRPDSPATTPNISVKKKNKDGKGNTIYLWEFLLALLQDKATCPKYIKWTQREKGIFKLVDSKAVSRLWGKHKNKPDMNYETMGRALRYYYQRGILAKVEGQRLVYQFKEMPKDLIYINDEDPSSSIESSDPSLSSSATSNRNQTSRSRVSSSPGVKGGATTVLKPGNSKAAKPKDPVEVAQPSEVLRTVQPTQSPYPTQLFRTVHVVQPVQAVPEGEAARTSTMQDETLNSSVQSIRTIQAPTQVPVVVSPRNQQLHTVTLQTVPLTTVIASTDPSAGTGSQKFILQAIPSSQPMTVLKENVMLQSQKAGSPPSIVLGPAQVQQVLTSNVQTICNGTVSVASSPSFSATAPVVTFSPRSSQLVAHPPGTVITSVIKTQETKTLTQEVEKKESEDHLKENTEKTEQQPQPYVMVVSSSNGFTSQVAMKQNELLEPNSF

CAATAA: the binding signal in [1] was 1.12 fold enrichment (6-mer frequency, TF over GST control); in test [2] it was 1.07 fold enrichment (6-mer frequency, TF over GST control); in test [3] it was 1.25 fold enrichment (6-mer frequency, TF over GST control); in [4], 1.13 fold enrichment (6-mer frequency, TF over GST control); in test [5], 1.13 fold enrichment (6-mer frequency, TF over GST control); in test [6], 1.15 fold enrichment (6-mer frequency, TF over GST control). Besides, the binding signal in test [7] was 1.14 fold enrichment (6-mer frequency, TF over GST control); in test [8], 1.11 fold enrichment (6-mer frequency, TF over GST control); in test [9] it was 1.2 fold enrichment (6-mer frequency, TF over GST control).
As for ATCGAC, the binding signal in [1] is 1.13 fold enrichment (6-mer frequency, TF over GST control); in [2], 1.11 fold enrichment (6-mer frequency, TF over GST control); in test [3], 1.17 fold enrichment (6-mer frequency, TF over GST control); in test [4], 1.1 fold enrichment (6-mer frequency, TF over GST control); in test [5] it was 1.24 fold enrichment (6-mer frequency, TF over GST control); in test [6] it was 1.12 fold enrichment (6-mer frequency, TF over GST control). For the same sequence, the binding signal is 1.15 fold enrichment (6-mer frequency, TF over GST control) in test [7]; 1.11 fold enrichment (6-mer frequency, TF over GST control) in test [8]; 1.27 fold enrichment (6-mer frequency, TF over GST control) in test [9].
Turning to ACTAAA, the binding signal in [1] was 1.26 fold enrichment (6-mer frequency, TF over GST control); in test [2], 1.22 fold enrichment (6-mer frequency, TF over GST control); in [3], 1.34 fold enrichment (6-mer frequency, TF over GST control); in test [4] it was 1.3 fold enrichment (6-mer frequency, TF over GST control); in test [5], 1.32 fold enrichment (6-mer frequency, TF over GST control); in test [6], 1.21 fold enrichment (6-mer frequency, TF over GST control). Moreover, the binding signal in [7] is 1.32 fold enrichment (6-mer frequency, TF over GST control); in test [8], 1.28 fold enrichment (6-mer frequency, TF over GST control); in test [9], 1.34 fold enrichment (6-mer frequency, TF over GST control).
Consider TTTACT, for which the binding signal is 1.41 fold enrichment (6-mer frequency, TF over GST control) in [1]; 1.56 fold enrichment (6-mer frequency, TF over GST control) in test [2]; 1.53 fold enrichment (6-mer frequency, TF over GST control) in test [3]; 1.43 fold enrichment (6-mer frequency, TF over GST control) in test [4]; 1.43 fold enrichment (6-mer frequency, TF over GST control) in test [5]; 1.51 fold enrichment (6-mer frequency, TF over GST control) in [6]. In addition, the binding signal is 1.46 fold enrichment (6-mer frequency, TF over GST control) in test [7]; 1.37 fold enrichment (6-mer frequency, TF over GST control) in [8]; 1.41 fold enrichment (6-mer frequency, TF over GST control) in [9].
As for TTTTAC, the binding signal in [1] is 1.45 fold enrichment (6-mer frequency, TF over GST control); in [2], 1.27 fold enrichment (6-mer frequency, TF over GST control); in test [3], 1.33 fold enrichment (6-mer frequency, TF over GST control); in test [4] it was 1.3 fold enrichment (6-mer frequency, TF over GST control); in test [5] it was 1.39 fold enrichment (6-mer frequency, TF over GST control); in test [6] it was 1.45 fold enrichment (6-mer frequency, TF over GST control). For the same sequence, the binding signal in test [7] was 1.37 fold enrichment (6-mer frequency, TF over GST control); in test [8] it was 1.4 fold enrichment (6-mer frequency, TF over GST control); in test [9], 1.39 fold enrichment (6-mer frequency, TF over GST control).
For the sequence TCCCAT, the binding signal in test [1] is 1.36 fold enrichment (6-mer frequency, TF over GST control); in [2], 1.37 fold enrichment (6-mer frequency, TF over GST control); in test [3] it was 1.51 fold enrichment (6-mer frequency, TF over GST control); in [4], 1.45 fold enrichment (6-mer frequency, TF over GST control); in test [5], 1.44 fold enrichment (6-mer frequency, TF over GST control); in test [6] it was 1.43 fold enrichment (6-mer frequency, TF over GST control). Besides, the binding signal in test [7] was 1.28 fold enrichment (6-mer frequency, TF over GST control); in test [8], 1.48 fold enrichment (6-mer frequency, TF over GST control); in test [9] it was 1.47 fold enrichment (6-mer frequency, TF over GST control).
For CGTTCG, the binding signal in test [1] is 1.15 fold enrichment (6-mer frequency, TF over GST control); in [2], 1.14 fold enrichment (6-mer frequency, TF over GST control); in test [3], 1.23 fold enrichment (6-mer frequency, TF over GST control); in test [4], 1.17 fold enrichment (6-mer frequency, TF over GST control); in test [5] it was 1.22 fold enrichment (6-mer frequency, TF over GST control); in test [6], 1.25 fold enrichment (6-mer frequency, TF over GST control). Further, the binding signal is 1.1 fold enrichment (6-mer frequency, TF over GST control) in test [7]; 1.14 fold enrichment (6-mer frequency, TF over GST control) in [8]; 1.24 fold enrichment (6-mer frequency, TF over GST control) in test [9].
In the case of ACCTAC, the binding signal in test [1] was 1.22 fold enrichment (6-mer frequency, TF over GST control); in test [2], 1.2 fold enrichment (6-mer frequency, TF over GST control); in test [3] it was 1.21 fold enrichment (6-mer frequency, TF over GST control); in test [4] it was 1.1 fold enrichment (6-mer frequency, TF over GST control); in [5] it was 1.27 fold enrichment (6-mer frequency, TF over GST control); in test [6], 1.21 fold enrichment (6-mer frequency, TF over GST control). Moreover, the binding signal in [7] is 1.18 fold enrichment (6-mer frequency, TF over GST control); in test [8] it was 1.23 fold enrichment (6-mer frequency, TF over GST control); in [9], 1.13 fold enrichment (6-mer frequency, TF over GST control).
